Laboratory results published in PubChem BioAssay AID686978 (National Center for Advancing Translational Sciences (NCATS), 2013).
About 64,000 (15%) of roughly 420,000 compounds were called active. Another 27% or so got no clear call; they are omitted. A selection follows. Unmarked numbers belong to inactive results. The call rests on the fitted dose curve; in most records, active means well fitted inhibition curve with a large enough effect; inconclusive means small, poorly fitted or top-dose-only effect; inactive means flat fitted curve, though single readings scatter.

assay: qHTS for Inhibitors of human tyrosyl-DNA phosphodiesterase 1 (TDP1): qHTS in cells in absence of CPT; settings: DT40 Tdp1-/- hTDP1 cells, no CPT, ATP luminescence, 48 h; activity change, negative = growth inhibition: at 46.2 µM (top of the series); further: nearly all actives have a fitted effect of over 55% in size
Source text: Human tyrosyl-DNA phosphodiesterase 1 (TDP1) is a novel repair gene, and we propose to use it as a new target for anticancer drug development. TDP1 is not an essential protein, but under treatment with topoisomerase I poison (camptothecin: CPT), TDP1 works as a critical factor for cell survival. To directly identify novel TDP1 inhibitors active in a cellular environment, we have knocked-out the Tdp1 gene in chicken DT40 cells (Tdp1-/-) and generated a complemented counterpart cells that contains a stable transfection of the human TDP1 gene (Tdp1-/-;hTDP1 cells). For the primary screen, Tdp1-/-;hTDP1 cells will be exposed to small molecules in the presence or absence of CPT, and their growth kinetics will be evaluated after 48 hours by measuring ATP activity. […] The hit compounds will then be evaluated in the presence or absence of CPT using Tdp1-/- cells. […] In tertiary assays, biochemical gel-based assays will be used to assess whether the hit compounds specifically target TDP1.
To this end, we have screened this cell line against the MLSMR in two primary screens. In one screen we add CPT and in the other we screen in the absence of CPT; this AID represents the screen where CPT was absent.
NIH Chemical Genomics Center [NCGC]
NIH Molecular Libraries Probe Centers Network [MLPCN]
Assay Submitter (PI): Yves Pommier, NCI
DT40-hTDP1 cells without 20 nM Camptothecin (add 20 microL of DMSO in 1 L of cell culture medium) were dispensed at 400 cells/5microL/well in tissue culture treated 1536-well white wall/solid bottom assay plates (Greiner Bio-One North America, NC, U.S.A.) using a Multidrop Combi 8 channel dispenser (Thermo Fisher, Waltham, MA, USA). 23 nL compounds and controls were transferred using the pin tool (Kalypsys, San Diego, CA, USA) to the assay plates. The assay plates were then incubated at 37 masculineC for a minimum 48 hr. Three microL of Cell Titer Glo solution was added to the plates and incubated at RT in dark for 30 min. Luminescence was read using ViewLux (Perkin Elmer) with 1 sec exposure slow speed, high gain and 2x binning.
On the % scale 0 is the no-effect control and ±100 the full control effect; potency means the concentration at half of the fitted maximal effect.

First: Cc1ccnc2nc(C(=O)Nc3nnc(-c4ccccc4)o3)nn12
Second: Cc1cc(C(=O)NC2CC(C)(C)Cc3c2cnn3-c2ccccc2)n[nH]1 (centres undefined)
The “activity change, negative = growth inhibition” value of the first is higher: 4.64% for the first, -8% for the second.

Going from `Cc1ccc(OCC(=O)Nc2ccccc2C(=O)NC2CC2)cc1C` to `CC(NCC(=O)Nc1ccccc1C(=O)NC1CC1)c1ccccc1Cl` (centres undefined), the “activity change, negative = growth inhibition” value rises from -18.6% to 3.62%.

First: C[C@H](NC(=O)C1CCN(S(=O)(=O)c2ccccc2)CC1)C(=O)NCc1ccccc1
Second: COc1ccc(N(CC(=O)N2CCCCCC2)S(=O)(=O)c2ccccc2)cc1
The “activity change, negative = growth inhibition” value of the first is higher: 2.13% for the first, -21.7% for the second.

Going from `O=C(COc1ccc([N+](=O)[O-])cc1Cl)Nc1ccc2[nH]c(=O)[nH]c2c1` to `Cc1ccc(NC(=O)Cn2cnc3nc4c(cc3c2=O)CCCC4)cc1Cl`, the “activity change, negative = growth inhibition” value rises from -25.9% to 2.29%.

First: O=C1N(c2ccc(Cl)cc2)C(c2ccc(Cl)cc2)N2CCCN12 (centres undefined)
Second: CC12CN3CC(C)(CN(C1)C3c1ccc(Cl)cc1Cl)C2=O (centres undefined)
The “activity change, negative = growth inhibition” value of the first is lower: -5.61% for the first, -1.85% for the second.

Going from `COc1ccc(N2C(=O)CNC2=S)cc1` to `COc1ccc(-n2c(-c3ccc(OC)c(OC)c3)n[nH]c2=S)cc1`, the “activity change, negative = growth inhibition” value rises from 0.715% to 1.09%.

Going from `FC(F)(F)c1cccc(-c2nc(COc3ccc(Cl)cc3Cl)no2)c1` to `Cc1ccc(-c2noc(-c3nnn(-c4cccc(C(F)(F)F)c4)c3N)n2)cc1`, the “activity change, negative = growth inhibition” value rises from -3.5% to 4.08%.

Going from `CS(=O)(=O)N(CC(=O)N1CCOCC1)c1ccc2c3c(cccc13)CC2` to `CS(=O)(=O)N(CC(=O)N1CCN(Cc2ccccc2)CC1)c1ccc2c(c1)OCCO2`, the “activity change, negative = growth inhibition” value falls from -0.193% to -6.95%.

First: O=C(COC(=O)CNS(=O)(=O)c1ccc(F)c(F)c1F)NC1CCCC1
Second: Cc1cc(C)cc(N(CC(=O)NC2CCCC2)C(=O)CCC(=O)Nc2nccs2)c1
The “activity change, negative = growth inhibition” value of the first is lower: -24.1% for the first, -15.3% for the second.

Going from `FC(F)(F)c1ccccc1-c1nc(-n2ccnc2)c2ccccc2n1` to `O=C(COC(=O)c1ccccn1)Nc1cccc2ccccc12`, the “activity change, negative = growth inhibition” value falls from 1.22% to 0.707%.

Compared with `COc1cccc(Nc2ncccc2C(=O)O)c1`, `COc1ccc(OC)c(Nc2nc3ccccc3n3cnnc23)c1` is lower in “activity change, negative = growth inhibition” value: -1.91% for the first, -28.7% for the second.

Going from `CC(C)c1cc(CN2CCOCC2)cc(C(C)C)c1O` to `COc1cc(C(=O)N2CCN(S(=O)(=O)c3ccc(C(C)C)cc3)CC2)ccc1OCC(=O)N1CCOCC1`, the “activity change, negative = growth inhibition” value rises from 13.6% to 18.5%.

Going from `O=C(Cc1ccccc1)Nc1ccc(NC(=O)c2cccnc2)cc1` to `C/C(Cc1ccccc1)=N\NC(=O)CNC(=O)c1cccc(Br)c1`, the “activity change, negative = growth inhibition” value rises from -9.26% to -2.1%.

Compared with `CC(C)(C)c1cc[n+](-c2[nH]c(=O)sc2/C=N/N=C(\[O-])c2ccccc2)cc1`, `COc1ccc(C2C(C(C)=O)=C(O)C(=O)N2CCc2c[nH]c3ccccc23)cc1` (centres undefined) is lower in “activity change, negative = growth inhibition” value: 1.02% for the first, -14.6% for the second.

First: CCCS(=O)(=O)Nc1c(C(=O)O)[nH]c2ccccc12
Second: C[N+](C)(C)CCNC(=O)c1c[nH]c2ccccc12
The “activity change, negative = growth inhibition” value of the first is higher: 1.22% for the first, -19.4% for the second.

Going from `N/C(=N\OC(=O)c1ccc2c(c1)OCO2)c1ccc(Br)cc1` to `COc1ccc(C(=O)NC(Cc2ccc(OC(=O)c3ccc(OC)cc3)cc2)C(=O)O)cc1` (centres undefined), the “activity change, negative = growth inhibition” value rises from -6.73% to 2.2%.

Compared with `CCn1cc(C(=O)NCCC(=O)NCCO)c(=O)c2cc3c(cc21)OCO3`, `CCCN(CC(=O)Nc1ccc(C(N)=O)cc1)CC(=O)Nc1ccccc1C` is lower in “activity change, negative = growth inhibition” value: -3.37% for the first, -26.5% for the second.

Going from `Cc1ccc(N2C(=O)CC(N3CCSCC3)C2=O)c(C)c1` (centres undefined) to `CC1(C)Cc2c(cnn2-c2cccc(F)c2)C(NC(=O)c2cc[n+]([O-])cc2)C1` (centres undefined), the “activity change, negative = growth inhibition” value falls from 15.3% to -4.77%.

Compared with `COc1ccc(-n2ncc3c2CC(C)(C)CC3NC(=O)CCc2c(C)noc2C)cc1` (centres undefined), `COc1ccc(-n2ncc3c2CC(C)(C)CC3NC(=O)CCc2c(C)nn(C)c2C)cc1` (centres undefined) is higher in “activity change, negative = growth inhibition” value: -10.3% for the first, -3.17% for the second.

Going from `CCn1ncc(CNC(=O)C2(C)CC2(Br)Br)c1C` (centres undefined) to `C/C(=N\NC(=O)COc1c(C)cccc1C)c1cccs1`, the “activity change, negative = growth inhibition” value falls from -2.88% to -27.7%.

Going from `FC(F)(F)c1ccnc(Oc2ccc(C3=NCCS3)cc2)c1` to `CN(CCc1ccccn1)C(=O)CCC1CCCN(Cc2ccccc2OC(F)F)C1` (centres undefined), the “activity change, negative = growth inhibition” value falls from -5.22% to -10.5%.

First: Cc1c(Cl)cccc1NC(=O)CCC(=O)N/N=C/c1ccco1
Second: C=CCN1CC(C)/C(=N\O)CC1C (centres undefined)
The “activity change, negative = growth inhibition” value of the first is higher: 15.7% for the first, -4.43% for the second.

For `CC1CCCCC1NCC(=O)Nc1ccccc1C(=O)Nc1ccccc1` (centres undefined), the Potency was 14.6 µM (active).
In the case of `COc1ccc(-c2cn(-c3ccc(OC)cc3)c(=S)[nH]2)cc1`, the Potency is reported as 18.4 µM (active).
In the case of `COc1cccc(Nc2nc3ccccc3c3nncn23)c1`, the Potency is reported as 25.9 µM (active).
With `FC(F)(F)c1cc(Nc2nc3ccccc3c3nncn23)ccc1Cl` the Potency was 16.4 µM (active).
For `COc1ccc(/C=C(\C#N)c2c[nH]c3ccccc23)cc1`, the Potency was 0.651 µM (active).
In the case of `CC1CCN(C(=O)CN(c2ccc(Oc3ccccc3)cc2)S(C)(=O)=O)CC1`, the Potency is reported as 13 µM (active).
For `Cc1ccc(-n2ncc3c2CC(C)(C)CC3NC(=O)Cc2c(C)noc2C)cc1` (centres undefined), the Potency was 23.1 µM (active).
With `COC(=O)c1ccc(C(=O)NC2CC(C)(C)Cc3c2cnn3-c2ccc(F)cc2)nc1` (centres undefined) the Potency was 3.66 µM (active).
With `C/C(=N\NC(=O)CNc1cccc2ccccc12)c1ccc(Br)s1` the Potency was 8.2 µM (active).
With `Cc1cccc(/C=N/NC(=O)CNc2cccc3ccccc23)n1` the Potency was 13 µM (active).
